This note sets out measurements from PubChem BioAssay (NCI).

Test systems include NCI-H23 lung; NCI-H226 lung; NCI-H322M lung; HOP-62 NSCLC; NCI-H460 lung; HOP-92 NSCLC; NCI-H522 lung; A549/ATCC NSCLC; 786-0 renal; COLO 205 colon; DU-145 prostate; K-562 leukemia; MALME-3M melanoma; MDA-MB-231 breast; RXF 393 renal; SF-268 CNS; SF-295 CNS; SF-539 CNS; UACC-257 melanoma; M14 melanoma.
Test in all cases: NCI-60 one-dose screen, 48 h (100 = growth as untreated, 0 = no growth, -100 = all killed)
What all share (conditions): 10 µM unless noted

Each structure is given as a SMILES string. About 83,000 compounds went through this panel and 20% of them were active in at least one assay; those are over-represented in the sample as a whole.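 A percent growth of 40 corresponds to 60% growth inhibition; 0 means no net growth; -100 means all cells died. Active threshold: below 10.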 Values without a mark were called inactive. Active and inactive are the calls of the source.

Take `N#CCc1cccc2ccccc12`: the growth is 109% in the assay on NCI-H23 lung; 100% with NCI-H226 lung; 106% in the assay with NCI-H322M lung; 109% in the assay on HOP-62 NSCLC; 108% in the assay on NCI-H460 lung; 87.2% with HOP-92 NSCLC. The growth in the assay with NCI-H522 lung is 91.6%; with A549/ATCC NSCLC it was 103%; in the assay on 786-0 renal, 109%; in the assay with COLO 205 colon it was 115%; in the assay with DU-145 prostate, 123%; with K-562 leukemia it was 103%. For the same molecule, the growth in the assay with MALME-3M melanoma was 110%; in the assay on MDA-MB-231 breast it was 103%; with RXF 393 renal, 114%; with SF-268 CNS, 116%; in the assay on SF-295 CNS it was 123%; in the assay on SF-539 CNS, 101%. The growth in the assay on UACC-257 melanoma is 105%; in the assay on M14 melanoma, 109%.

As to `COc1cc(/C=C/C(=O)CC(=O)/C=C/c2ccc(O)c(OC)c2)ccc1O`, the growth in the assay on NCI-H23 lung is 21.1%; in the assay on NCI-H226 lung, 88.1%; in the assay on NCI-H322M lung, 78.3%; in the assay on HOP-62 NSCLC, 40.9%; with NCI-H460 lung, 47.4%; with HOP-92 NSCLC, 71.9%. For the same molecule, the growth in the assay on NCI-H522 lung is -22.5% (active); in the assay with A549/ATCC NSCLC it was 63.8%; with 786-0 renal it was 16.7%; with COLO 205 colon, 86.3%; in the assay with DU-145 prostate, 40.6%; in the assay with K-562 leukemia, 12.5%. Further, the growth in the assay on MALME-3M melanoma was 60.3%; in the assay on MDA-MB-231 breast it was 82.3%; with RXF 393 renal, 20.3%; in the assay on SF-268 CNS, 44.9%; with SF-295 CNS, 102%; in the assay with SF-539 CNS, 14.8%. In addition, the growth is 53.6% in the assay with UACC-257 melanoma and 7.15% (active) in the assay with M14 melanoma.

Turning to `O=C(CCl)N(c1ccccc1)c1ccccc1`, the growth is 98.1% in the assay with NCI-H23 lung; 102% in the assay on NCI-H226 lung; 95% with NCI-H322M lung; 105% in the assay with HOP-62 NSCLC; 111% with NCI-H460 lung; 78.5% with HOP-92 NSCLC. Further, the growth in the assay on NCI-H522 lung was -29.7% (active); with A549/ATCC NSCLC, 103%; in the assay on 786-0 renal it was 108%; in the assay on COLO 205 colon, 111%; in the assay on DU-145 prostate it was 110%; with K-562 leukemia it was 105%. Further, the growth in the assay with MALME-3M melanoma is 98.6%; in the assay on MDA-MB-231 breast, 114%; with RXF 393 renal it was 104%; in the assay with SF-268 CNS, 105%; with SF-295 CNS, 103%; with SF-539 CNS, 108%. The values for the growth with UACC-257 melanoma and with M14 melanoma were 94.1% and 95.9%, respectively.

On to `CCN1/C(=C/C(C)=C/c2sc3ccc4ccccc4c3[n+]2CC)Sc2ccc3ccccc3c21`, for which the growth in the assay with NCI-H23 lung was -65.5% (active); with NCI-H226 lung, -82.4% (active); with NCI-H322M lung it was -97.8% (active); in the assay on HOP-62 NSCLC, -65.2% (active); with NCI-H460 lung, -90.5% (active); with HOP-92 NSCLC it was -89.1% (active). Besides, the growth in the assay on NCI-H522 lung was -77.3% (active); with A549/ATCC NSCLC, -76.8% (active); in the assay on 786-0 renal, -88.5% (active); in the assay on COLO 205 colon, -83.6% (active); with DU-145 prostate, -100% (active); in the assay with K-562 leukemia it was -23.7% (active). In addition, the growth in the assay with MALME-3M melanoma is -87% (active); in the assay with MDA-MB-231 breast it was -82.5% (active); in the assay with RXF 393 renal, -88.1% (active); in the assay with SF-268 CNS it was -91.1% (active); in the assay with SF-295 CNS, -93% (active); in the assay on SF-539 CNS, -98.1% (active). The growth is -82.2% (active) with UACC-257 melanoma and -79.8% (active) with M14 melanoma.

Regarding `CCC(C)(O)Cc1ccc(Cl)cc1` (centres undefined), the growth is 109% with NCI-H23 lung; 97.5% in the assay on NCI-H226 lung; 100% in the assay on NCI-H322M lung; 97.1% in the assay on HOP-62 NSCLC; 104% in the assay on NCI-H460 lung; 102% with HOP-92 NSCLC. For the same molecule, the growth in the assay with NCI-H522 lung was 99.5%; in the assay with A549/ATCC NSCLC, 104%; in the assay with 786-0 renal, 100%; in the assay with COLO 205 colon, 108%; in the assay on DU-145 prostate, 114%; with K-562 leukemia it was 99.3%. For the same molecule, the growth with MALME-3M melanoma is 110%; in the assay with MDA-MB-231 breast, 95.7%; in the assay with RXF 393 renal, 101%; with SF-268 CNS it was 106%; with SF-295 CNS, 94.6%; with SF-539 CNS, 104%. Moreover, the growth is 108% in the assay with UACC-257 melanoma and 101% in the assay with M14 melanoma.

In the case of `COc1ccc2nc3cc([N+](=O)[O-])ccc3c(NNc3ccccc3)c2c1`, the growth in the assay with NCI-H23 lung was 66.6%; with NCI-H226 lung, 63.8%; in the assay with NCI-H322M lung it was 86.9%; with HOP-62 NSCLC, 37%; in the assay on NCI-H460 lung it was 82.4%; in the assay on HOP-92 NSCLC it was 14.8%. Moreover, the growth is 85% with NCI-H522 lung; 95.2% in the assay on A549/ATCC NSCLC; -18.8% (active) in the assay on 786-0 renal; 99.8% in the assay on COLO 205 colon; 89.6% in the assay with DU-145 prostate; 90.5% with K-562 leukemia. In addition, the growth in the assay on MALME-3M melanoma is 90.9%; in the assay with MDA-MB-231 breast it was 66.5%; in the assay on RXF 393 renal, 46.9%; with SF-268 CNS, 56.8%; with SF-295 CNS, 56%; in the assay on SF-539 CNS it was 22.6%. For the same molecule, in the assay on UACC-257 melanoma, the growth is 101%.

Turning to `COc1ccc2c(c1OC)OCC(CN(C)C)C2=O` (centres undefined), the growth in the assay on NCI-H23 lung is 104%; in the assay on NCI-H226 lung, 97.6%; in the assay on NCI-H322M lung it was 111%; in the assay on HOP-62 NSCLC it was 100%; with NCI-H460 lung it was 122%; in the assay with HOP-92 NSCLC, 52.1%. Also, the growth in the assay with NCI-H522 lung is -81% (active); with A549/ATCC NSCLC it was 98.9%; with 786-0 renal, 92.7%; with COLO 205 colon it was -75.2% (active); in the assay on DU-145 prostate it was 91.9%; in the assay on K-562 leukemia, -100% (active). The growth was 71.5% in the assay on MALME-3M melanoma; 96.7% with MDA-MB-231 breast; 98% in the assay with RXF 393 renal; 110% in the assay with SF-268 CNS; 96.2% in the assay with SF-295 CNS; 97.1% with SF-539 CNS. Moreover, the values for the growth with UACC-257 melanoma and in the assay with M14 melanoma were 99.1% and 98.5%, respectively.

`Cc1cc(C(=O)c2ccc(Cl)cc2)ccc1O`: the growth with NCI-H23 lung was 102%; with NCI-H226 lung, 90.1%; with NCI-H322M lung it was 103%; in the assay with HOP-62 NSCLC, 85.7%; in the assay with NCI-H460 lung it was 106%; in the assay on HOP-92 NSCLC it was 104%. Besides, the growth was 72.5% with NCI-H522 lung; 91.8% in the assay with A549/ATCC NSCLC; 79.7% in the assay with 786-0 renal; 122% in the assay on COLO 205 colon; 98.2% in the assay on DU-145 prostate; 112% with K-562 leukemia. The growth in the assay on MALME-3M melanoma is 112%; with MDA-MB-231 breast it was 94.3%; in the assay with RXF 393 renal, 75.7%; in the assay on SF-268 CNS, 92.5%; in the assay on SF-295 CNS, 90.3%; in the assay with SF-539 CNS it was 93%. Besides, the growth is 115% in the assay on UACC-257 melanoma and 89.2% with M14 melanoma.
